ChEMBL document CHEMBL1961873, “Compounds: GSK PKIS; Assays: Nanosyn kinase panel” (2012)

Tests used:
[1] = molecular target: Glycogen synthase kinase-3 beta (Homo sapiens) (UniProt P49841); settings: at 1 µM;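 note: reported values are mean percent inhibition of GSK3B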
[2] = molecular target: Homeodomain-interacting protein kinase 1 (Homo sapiens) (UniProt Q86Z02); settings: at 0.1 µM
[3] = molecular target: Homeodomain-interacting protein kinase 1 (Homo sapiens) (UniProt Q86Z02); settings: at 1 µM
[4] = molecular target: T1, Homeodomain-interacting protein kinase 4 (Homo sapiens) (UniProt Q8NE63); settings: at 0.1 µM
T1 sequence (whole entry): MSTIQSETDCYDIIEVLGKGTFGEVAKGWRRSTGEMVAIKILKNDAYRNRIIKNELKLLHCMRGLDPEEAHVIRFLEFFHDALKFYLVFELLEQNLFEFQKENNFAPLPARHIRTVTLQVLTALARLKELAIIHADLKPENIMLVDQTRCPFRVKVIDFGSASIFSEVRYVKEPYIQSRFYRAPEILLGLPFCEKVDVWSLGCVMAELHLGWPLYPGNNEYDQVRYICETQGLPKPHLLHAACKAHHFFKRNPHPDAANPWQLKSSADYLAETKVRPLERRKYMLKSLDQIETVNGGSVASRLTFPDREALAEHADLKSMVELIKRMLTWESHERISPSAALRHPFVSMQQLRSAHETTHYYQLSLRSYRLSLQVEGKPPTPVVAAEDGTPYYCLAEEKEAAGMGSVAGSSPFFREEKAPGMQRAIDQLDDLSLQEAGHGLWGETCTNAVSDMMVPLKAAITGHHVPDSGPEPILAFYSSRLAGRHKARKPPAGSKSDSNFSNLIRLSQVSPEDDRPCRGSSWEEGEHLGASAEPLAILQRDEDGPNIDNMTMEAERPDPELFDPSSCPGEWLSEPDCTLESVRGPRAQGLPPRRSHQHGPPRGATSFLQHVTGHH

[5] = molecular target: T1, Homeodomain-interacting protein kinase 4 (Homo sapiens); settings: at 1 µM
[6] = molecular target: Mitogen-activated protein kinase 9 (Homo sapiens) (UniProt P45984); settings: at 0.1 µM
Sequence of Mitogen-activated protein kinase 9 (Homo sapiens) (P45984 whole entry, looked up): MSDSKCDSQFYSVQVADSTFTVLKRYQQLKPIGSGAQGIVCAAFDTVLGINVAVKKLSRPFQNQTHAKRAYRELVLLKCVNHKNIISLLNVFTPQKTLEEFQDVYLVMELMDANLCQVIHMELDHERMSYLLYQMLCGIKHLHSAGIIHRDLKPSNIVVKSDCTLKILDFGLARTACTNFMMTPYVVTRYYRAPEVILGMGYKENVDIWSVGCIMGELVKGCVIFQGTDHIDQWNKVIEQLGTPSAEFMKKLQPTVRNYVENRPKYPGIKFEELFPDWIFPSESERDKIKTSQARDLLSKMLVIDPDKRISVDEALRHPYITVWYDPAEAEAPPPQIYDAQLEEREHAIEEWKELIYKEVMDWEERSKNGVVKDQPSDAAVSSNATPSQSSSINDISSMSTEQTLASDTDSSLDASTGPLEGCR

[7] = molecular target: Mitogen-activated protein kinase 9 (Homo sapiens) (UniProt P45984); settings: at 1 µM
[8] = molecular target: Mitogen-activated protein kinase 1 (Homo sapiens) (UniProt P28482); settings: at 0.1 µM
Sequence of Mitogen-activated protein kinase 1 (Homo sapiens) (P28482 whole entry): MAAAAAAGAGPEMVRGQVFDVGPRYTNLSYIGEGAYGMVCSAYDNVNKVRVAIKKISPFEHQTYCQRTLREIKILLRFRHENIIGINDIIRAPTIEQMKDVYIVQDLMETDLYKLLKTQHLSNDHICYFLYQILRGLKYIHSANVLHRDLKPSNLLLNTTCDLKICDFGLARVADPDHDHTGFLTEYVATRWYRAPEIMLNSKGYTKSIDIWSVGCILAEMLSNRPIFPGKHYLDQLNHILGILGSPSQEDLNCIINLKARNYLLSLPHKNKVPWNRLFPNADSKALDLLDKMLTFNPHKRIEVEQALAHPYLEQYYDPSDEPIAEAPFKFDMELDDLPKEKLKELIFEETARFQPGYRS

[9] = molecular target: Mitogen-activated protein kinase 1 (Homo sapiens) (UniProt P28482); settings: at 1 µM
[10] = molecular target: Mitogen-activated protein kinase 3 (Homo sapiens) (UniProt P27361); settings: at 0.1 µM;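 note: each value is a mean inhibition figure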
Sequence of Mitogen-activated protein kinase 3 (Homo sapiens) (P27361 whole entry): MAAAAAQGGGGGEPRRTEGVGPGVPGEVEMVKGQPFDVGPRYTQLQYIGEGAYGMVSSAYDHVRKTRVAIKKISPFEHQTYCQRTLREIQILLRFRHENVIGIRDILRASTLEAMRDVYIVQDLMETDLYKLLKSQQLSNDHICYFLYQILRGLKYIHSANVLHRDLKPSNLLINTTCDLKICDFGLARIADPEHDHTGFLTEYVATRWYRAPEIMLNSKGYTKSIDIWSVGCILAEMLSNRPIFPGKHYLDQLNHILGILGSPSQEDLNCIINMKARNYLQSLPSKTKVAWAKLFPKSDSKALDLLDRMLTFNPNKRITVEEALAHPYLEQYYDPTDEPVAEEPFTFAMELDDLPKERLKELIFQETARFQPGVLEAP

Sequence of Glycogen synthase kinase-3 beta (Homo sapiens) (P49841 whole entry, looked up): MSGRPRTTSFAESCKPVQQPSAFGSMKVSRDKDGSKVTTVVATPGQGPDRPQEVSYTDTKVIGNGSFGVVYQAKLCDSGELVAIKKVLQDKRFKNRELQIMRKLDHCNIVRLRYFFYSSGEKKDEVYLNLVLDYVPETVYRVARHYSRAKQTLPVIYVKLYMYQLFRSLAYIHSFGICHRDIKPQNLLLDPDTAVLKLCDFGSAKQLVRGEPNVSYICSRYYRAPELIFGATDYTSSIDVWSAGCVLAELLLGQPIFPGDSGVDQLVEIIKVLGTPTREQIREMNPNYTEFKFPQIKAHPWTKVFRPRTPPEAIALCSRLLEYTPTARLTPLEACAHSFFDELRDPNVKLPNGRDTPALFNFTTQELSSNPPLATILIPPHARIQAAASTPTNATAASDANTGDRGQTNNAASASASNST
Sequence of Homeodomain-interacting protein kinase 1 (Homo sapiens) (Q86Z02 whole entry, looked up): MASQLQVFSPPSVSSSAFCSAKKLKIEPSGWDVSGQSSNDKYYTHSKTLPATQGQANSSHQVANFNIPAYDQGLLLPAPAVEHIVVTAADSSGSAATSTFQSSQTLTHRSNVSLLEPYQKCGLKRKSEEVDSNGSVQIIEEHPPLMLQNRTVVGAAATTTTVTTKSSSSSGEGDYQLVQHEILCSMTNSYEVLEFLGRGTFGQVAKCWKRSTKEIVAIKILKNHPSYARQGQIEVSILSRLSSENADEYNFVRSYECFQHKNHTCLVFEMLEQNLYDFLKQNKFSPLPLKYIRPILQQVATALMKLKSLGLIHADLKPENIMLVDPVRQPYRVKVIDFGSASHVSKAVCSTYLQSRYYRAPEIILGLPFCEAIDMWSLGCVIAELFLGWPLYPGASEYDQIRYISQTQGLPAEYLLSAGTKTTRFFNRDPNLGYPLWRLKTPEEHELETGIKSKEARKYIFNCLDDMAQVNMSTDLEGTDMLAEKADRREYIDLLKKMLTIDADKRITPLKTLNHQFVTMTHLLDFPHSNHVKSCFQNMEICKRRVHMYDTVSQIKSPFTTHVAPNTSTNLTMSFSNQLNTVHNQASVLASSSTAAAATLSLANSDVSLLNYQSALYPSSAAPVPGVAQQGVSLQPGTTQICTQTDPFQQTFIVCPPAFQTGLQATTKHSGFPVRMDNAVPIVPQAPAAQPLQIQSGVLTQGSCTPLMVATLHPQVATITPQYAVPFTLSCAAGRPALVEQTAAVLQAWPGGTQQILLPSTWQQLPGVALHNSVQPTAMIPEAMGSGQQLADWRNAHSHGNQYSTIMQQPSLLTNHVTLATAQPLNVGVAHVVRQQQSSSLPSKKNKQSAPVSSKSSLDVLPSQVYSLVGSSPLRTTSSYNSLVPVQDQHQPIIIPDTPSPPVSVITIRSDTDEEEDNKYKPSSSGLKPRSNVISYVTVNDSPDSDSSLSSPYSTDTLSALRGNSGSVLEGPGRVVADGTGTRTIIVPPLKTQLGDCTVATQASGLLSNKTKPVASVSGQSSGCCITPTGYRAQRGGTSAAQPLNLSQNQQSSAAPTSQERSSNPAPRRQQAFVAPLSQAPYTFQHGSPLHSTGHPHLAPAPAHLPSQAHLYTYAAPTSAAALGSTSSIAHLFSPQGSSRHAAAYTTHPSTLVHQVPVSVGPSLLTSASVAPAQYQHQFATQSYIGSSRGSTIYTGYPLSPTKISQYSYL

Compound | inhibition [1] [%] | inhibition [2] [%] | inhibition [3] [%] | inhibition [4] [%] | inhibition [5] [%] | inhibition [6] [%] | inhibition [7] [%] | inhibition [8] [%] | inhibition [9] [%] | inhibition [10] [%]
COC(=O)Nc1nc2cc(Oc3cccc(NC(=O)Nc4cc(C(F)(F)F)ccc4F)c3)ccc2[nH]1 | 6.36 | -3.75 | -1.32 | -1.03 | 11.4 | 2.79 | 1.58 | -0.65 | 0.3 | -0.17
Cc1nnc(-c2ccc(C)c(-c3ccc(C(=O)Nc4cccc(C#N)c4)cc3)c2)o1 | 3.29 | -1.32 | -2.46 | 0.46 | 0.28 | 4 | 2.96 | 0.61 | 2.56 | 3.17
CCn1c(-c2nonc2N)nc2c(C#CC(C)(C)O)nc(CN3CCCC3)cc21 | 18.9 | -1.35 | 2.58 | -1.44 | 0.75 | 0.67 | -2.07 | -1.09 | 0.12 | 0.51
Nc1nc(-c2ccc3c(c2)C(=Cc2cc(Br)c(O)c(Br)c2)C(=O)N3)cs1 | 4.42 | -1.1 | 4.76 | 0.92 | 11.3 | -3.8 | -4.58 | -2.57 | -2.89 | -0.09
CS(=O)(=O)CCNCc1ccc(-c2ccc3ncnc(Nc4ccc(OCc5cccc(F)c5)c(C(F)(F)F)c4)c3c2)o1 | -0.18 | -1.8 | -2.73 | -1.19 | -0.51 | 5.87 | 4.78 | 5.04 | 5.42 | 2.83
NC(=O)c1ccc(-c2nc(-c3ccccn3)c(-c3ccc4c(c3)OCO4)[nH]2)cc1 | 6.9 | -0.15 | 2.8 | 1.68 | 1.67 | 1.97 | 5.34 | 2.52 | 1.22 | 1.34
Nc1ncnc2occ(-c3ccc(NC(=O)Nc4cccc(C(F)(F)F)c4)cc3)c12 | 11 | 5.73 | 37.4 | 67.4 | 78.3 | 3.31 | 14.5 | 4.78 | 6.77 | 4.22
Cn1cc(C=C2C(=O)Nc3cccnc32)c2ccccc21 | 8.9 | -0.99 | 13.8 | 1.64 | 15.2 | 3.04 | 6.24 | 2.02 | 2.73 | 2.22
COc1ccc(-c2coc3ncnc(N)c23)cc1 | 2.62 | -1.54 | 0.23 | -1.26 | 0.51 | 4.38 | 5.45 | 4.53 | 6.4 | 5.16
CNC(=O)c1cncc(/C=C/c2c(Cl)cccc2Cl)c1 | 1.92 | -2.63 | 4.11 | 1.25 | 7.87 | 4.08 | 10.1 | 5 | 4.6 | 5.34
CCN1CCC(CC(=O)Nc2n[nH]c3nc(-c4cccs4)c(Br)cc23)CC1 | 68.7 | 3.88 | 6.48 | 2.06 | 8.88 | -5.62 | -3.11 | -4.72 | -6.9 | -1.1
CC(C)=Cc1cccc2c1/C(=N/Nc1ccc(S(N)(=O)=O)cc1)C(=O)N2 | 44 | 2.49 | 10.8 | 1.38 | 6.2 | -0.73 | 6.66 | -0.23 | 0.78 | 0.6
CCn1c(-c2nonc2N)nc2cncc(C(=O)N3CC[C@H](N)C3)c21 | 12.1 | 1.36 | 8.14 | 0.99 | 3 | 8.24 | 9.12 | 4.87 | 7.62 | 3.48
O=C1Nc2ccc(C(=O)c3ccco3)cc2C1=Cc1cc(Cl)c(O)c(Cl)c1 | 75.8 | 14 | 54.1 | 4.69 | 32.9 | 2.31 | 6.22 | 2.44 | 4.55 | 1.44
CC1=C(C(=O)Nc2ccc3[nH]ncc3c2)C(c2ccc(Cl)c(Cl)c2)CC(=O)N1 (stereo not given) | 4.85 | 0.46 | -2.51 | 1 | 4.37 | 1.22 | 2.79 | 3.85 | 27.4 | 2.47
CS(=O)(=O)Nc1ccc(N/C=C2\C(=O)Nc3ccccc32)cc1 | 17.2 | -1.53 | 3.36 | 0.6 | 4.82 | 0.25 | 5.63 | -4.34 | -2.51 | -0.36
Fc1cccc(COc2ccc(Nc3ncnc4cc(-c5ccc[nH]5)sc34)cc2Cl)c1 | 1.92 | -5.52 | -2.5 | -1.95 | 2.7 | 2.73 | 3.15 | 3.5 | 4.2 | 0.89

Compound | inhibition [1] [%] | inhibition [2] [%] | inhibition [3] [%] | inhibition [4] [%] | inhibition [5] [%] | inhibition [6] [%] | inhibition [7] [%] | inhibition [8] [%] | inhibition [9] [%] | inhibition [10] [%]
Nc1ncnc2occ(-c3ccc(NC(=O)Nc4cc(C(F)(F)F)cc(C(F)(F)F)c4)cc3)c12 | 7.52 | 0.45 | 11.7 | 14.4 | 63.3 | 2.13 | 6.77 | 2.73 | 1.95 | 0.6
CS(=O)(=O)CCN(CC#N)Cc1ccc(-c2ccc3ncnc(Nc4ccc(OCc5cccc(F)c5)c(Cl)c4)c3c2)o1 | -0.38 | -6.53 | -4.34 | 0.31 | 2.79 | -0.56 | 2.18 | 3.93 | 1.9 | 1.67
CC1=C(C(=O)Nc2ccc3[nH]ncc3c2)C(c2ccc3ccccc3c2)CC(=O)N1 (stereo not given) | 7.81 | 1.49 | 4.61 | 1.02 | 4.03 | 0.73 | 2.65 | 5.52 | 39.5 | 3.92
CCn1c(-c2nonc2N)nc2c(N3CCCC3)nccc21 | 3.59 | -0.15 | 6.29 | -0.26 | 2.71 | -4.08 | -4.92 | -2.76 | -3.21 | 0.68
COc1cccc(-n2ncc3c(N/N=C/c4cccc(F)c4)ncnc32)c1 | 72.7 | -2.11 | 20.6 | 0.87 | 21.3 | 1.23 | 4.69 | 1.94 | 3.29 | 1.61
CC(=O)Nc1cccc(C#Cc2cncnc2Nc2ccc(OCc3cccc(F)c3)c(Cl)c2)n1 | 3.63 | 1.74 | 3.28 | 0.85 | 1.32 | -0.98 | -1.17 | -0.75 | -1.7 | -0.64
COc1ccc2cc(-c3c(-c4ccncc4)nc(-c4ccc([S+](C)[O-])cc4)n3C)ccc2c1 (stereo not given) | 9.29 | -1.81 | 1.99 | 0.14 | -0.51 | 1.55 | 4.27 | 1.94 | 2.54 | 4.68
COc1ccc(-c2nn3ncccc3c2-c2ccnc(Nc3ccc(Cl)c(C(F)(F)F)c3)n2)cc1 | 4.05 | -0.18 | -0.9 | 1.05 | 1.36 | 1.72 | 4.38 | 3.47 | 3.46 | 4.84
COc1cc2c(cc1Nc1nc(N3CCc4ccccc43)c3cc[nH]c3n1)N(C(=O)CN(C)C)CC2 | 0.72 | -1.15 | 2.7 | 1.42 | 2.99 | 1.11 | 1.82 | 0.85 | 2.12 | 2.89
CCCN1CCC=C(c2ccc(Nc3nc(Nc4ccccc4C(N)=O)c4cc[nH]c4n3)c(C)c2)C1 | 17.1 | 16.3 | 59.6 | 15.1 | 56.5 | 46.5 | 84.9 | 6.87 | 29.5 | 6.39
c1cnn2ncc(-c3ccnc(Nc4ccc5c(c4)OCCO5)n3)c2c1 | 91 | 86.2 | 93 | 42.3 | 79.8 | 12.8 | 54.4 | 6.5 | 24 | 6.55
CCc1cccc(NC(=O)Nc2ccc(Oc3ccc4nc(NC(=O)OC)[nH]c4c3)cc2)c1 | 6.49 | 1.47 | 4.9 | 7.33 | 13.9 | 2.67 | 1.01 | 2.12 | 0.03 | 2.25
Cc1cc(O)cc(C)c1/C=C/c1cncc(-c2nn[nH]n2)c1 | 2.36 | -4.42 | -1.96 | 1.12 | 3.32 | 7.47 | 9.2 | 4.59 | 5.51 | 4.38
Cc1ccc(NC(=O)c2ccnc(N3CCCC3)c2)cc1-c1ccc(C(=O)NCC2CC2)cc1 | 3.68 | -4.3 | -2.16 | -1.31 | 2.09 | 2.66 | 6.82 | 4.25 | 6.09 | 2.96
Cc1nn(C)c2cc(N(C)c3ccnc(Nc4cccc(S(N)(=O)=O)c4)n3)ccc12 | 5.82 | -3.06 | -2.18 | -1.56 | 4.09 | 3.35 | 10.2 | 2.91 | 4.88 | 2.88
Cc1cccc(-c2n[nH]cc2-c2ccc3ncccc3n2)n1 | 0.05 | -0.8 | 6.4 | -0.32 | 0.37 | 1.26 | -0.31 | 0.39 | 1.2 | 3.13
